# Assay results published in article PMC4552634, “A New Set of Chemical Starting Points with Plasmodium falciparum Transmission-Blocking Potential for Antimalarial Drug Discovery” (PLoS ONE, 2015).
# Like-named read-outs stand apart in the source and are kept apart here. About 3,200 (25%) of roughly 13,000 compounds showed an effect of 50% or more. The list shows a part of the results. Peptide text beside a SMILES is read from it. * marks the point of attachment. Octanoyl = CCCCCCCC(=O)*
# Tested on: P. falciparum stage V gametocytes
# Parameters: BacTiter-Glo ATP luminescence viability of purified stage V gametocytes in 384-well plates, per cent inhibition versus DMSO
# Settings: 48 h, 5 µM, inhibitor
smiles,measurement,setting,value
CC(C)(C)c1ccc(NC(=O)c2ccc(CN3CCCN(Cc4cccc(Cl)c4)CC3)cc2)cc1 [TCMDC-136432],% Inhibition,,-29.42%
COc1ccc(C2CC(=O)C3=C(C2)NC(C)=C(C(=O)OC2CCCC2)C3c2cccc(O)c2)cc1 (stereo not drawn) [TCMDC-125631],% Inhibition,,10.18%
Cc1cnc(Nc2ccccc2)nc1N[C@@H](CCCN)C(=O)Nc1ccccc1 [TCMDC-134915],% Inhibition,,85.94%
COc1ccccc1C1CCN(C2CCC(NC(=O)/C=C/c3cccc(C(F)(F)F)c3)CC2)CC1 (stereo not drawn) [TCMDC-133555],% Inhibition,,-60.89%
Cc1cc2[nH]c(-c3ccc(C(=O)NCCCN4CCN(c5cccc(Cl)c5)CC4)s3)nc2cc1Cl [TCMDC-140031],% Inhibition,,-0.02415%
CO/C(=C\C=C\c1cc2cc(Cl)c(Cl)cc2[nH]1)C(=O)NC1CCN(CCCc2ccccc2)CC1 [TCMDC-139657],% Inhibition,,70.65%
CC[C@H](C)CNC(=O)c1cncc(-c2cccc(CN3CCC(N4CCCC4)CC3)c2)c1 [TCMDC-134226],% Inhibition,,16.8%
N#Cc1ccc2c(c1)CN(C1CCC(NC(=O)C3=Cc4cc(Cl)ccc4OC3)CC1)CCC2 (stereo not drawn) [TCMDC-133501],% Inhibition,,-19.21%
NC(=O)c1cc2nc(Nc3ccc(F)cc3)nc(Nc3ccc(S(N)(=O)=O)cc3)c2[nH]1 [TCMDC-137043],% Inhibition,,-45.2%
O=c1cc(NCCCNCc2cc3c(Cl)cccc3s2)[nH]c2ccccc12 [TCMDC-140333],% Inhibition,,-87.93%
COc1ccc(-c2nc3ccc(C)nc3nc2-c2ccc(OC)cc2)cc1 [TCMDC-142014],% Inhibition,,17.71%
O=C(N[C@H]1CCN(Cc2ccc(OC3CCN(Cc4ccccc4)CC3)c(Br)c2)C1)c1ccc(Cl)c(Cl)c1 [TCMDC-140286],% Inhibition,,18.35%
CC(C)CNC(=O)c1ccc(-c2cccc(CN3CCC(N4CCCC4)CC3)c2)nc1 [TCMDC-134223],% Inhibition,,24.52%
Cc1c(Cl)cccc1S(=O)(=O)Nc1cccc(CCN2CCC(N3CCCCC3)CC2)c1 [TCMDC-134064],% Inhibition,,56.09%
CC(=O)c1ccc(-c2ccc(C(=O)NCCCCN3CCC(c4ccc5c(c4OCC(N)=O)CCCC5)CC3)cc2)s1 [TCMDC-134174],% Inhibition,,-29.18%
CC(C)c1ccc(NS(=O)(=O)c2cccc(C(=O)NC3CCN(CC4CCCCC4)CC3)c2)cc1 [TCMDC-136739],% Inhibition,,-17.03%
CC1CCC(NCc2c(O)ccc3ccccc23)CC1 (stereo not drawn) [TCMDC-137602],% Inhibition,,-21.28%
COC(=O)C(=C(C)C)N1C(=O)[C@@H](NC(=O)OCc2ccccc2)[C@H]1SS[C@@H]1[C@H](NC(=O)OCc2ccccc2)C(=O)N1C(C(=O)OC)=C(C)C [TCMDC-132119],% Inhibition,,84.32%
N=C(N)NCCN(Cc1ccccc1)c1ccc(Cl)cc1 [TCMDC-131838],% Inhibition,,72.85%
Cc1ccc(Nc2nccc(NCC(O)c3cccc(C)c3)n2)cc1 (stereo not drawn) [TCMDC-136569],% Inhibition,,-32.98%
N#Cc1cnc2cc(-c3cnc(CNCCN4CCOCC4)s3)ccc2c1Nc1ccc(Oc2ccccc2)cc1 [TCMDC-138611],% Inhibition,,2.275%
O=C(C=Cc1ccccc1O)N1CCC(CN2CCC(c3c[nH]c4ccccc34)CC2)CC1 [TCMDC-139912],% Inhibition,,-49.08%
Fc1cc(Cl)ccc1Nc1ccnc2cc(-c3ccc(CNCCN4CCOCC4)o3)ccc12 [TCMDC-138397],% Inhibition,,-18.32%
Cc1cccc(CN2CCC(CNC(=O)c3cc4c(-c5ccccc5F)nn(C)c4s3)CC2)c1 [TCMDC-124566],% Inhibition,,59.21%
CCOc1ccc2nc(C)cc(NN=Cc3ccccc3)c2c1 [TCMDC-142094],% Inhibition,,-27.91%
Cc1nc(C)c(-c2ccc(Oc3ccc(OC(F)(F)F)cc3)cc2)c(OC(=O)c2ccc(CN(C)C)cc2)c1Cl [TCMDC-137382],% Inhibition,,68.19%
Clc1cccc(Cl)c1CCNCC1CCN(CC2CCCCC2)CC1 [TCMDC-141346],% Inhibition,,-12.07%
O=C(/C=C/c1ccc(Cl)c(Cl)c1)NCCCCCN1CCC(NC(=O)Nc2ccc3c(c2)OCO3)CC1 [TCMDC-135718],% Inhibition,,-35.92%
CCC(CC(NCCCCNC(=O)c1ccc(NC(=O)c2ccc(Cl)cc2)cc1)c1ccccc1)c1ccccc1OC (stereo not drawn) [TCMDC-138579],% Inhibition,% Inhibition,48.18%
CCCCCN1CCCCC(NS(=O)(=O)c2ccc(C(=O)Nc3cccc(C(F)(F)F)c3)cc2)C1 (stereo not drawn) [TCMDC-132778],% Inhibition,,-0.2647%
N#Cc1ccc(C(=O)Nc2cc(-c3cccc(O)c3)cc3[nH]ncc23)cc1 [TCMDC-134118],% Inhibition,,16.86%
CCOc1c(Br)cc(C)cc1CNCCCNc1nc2ccccc2[nH]1 [TCMDC-140090],% Inhibition,,7.25%
Cc1cc(NC(=O)c2ccsc2)ccc1OC1CCN(Cc2ccc(F)cc2)CC1 [TCMDC-133742],% Inhibition,,4.453%
CC[C@H]1CN2CC[C@@H]1C[C@H]2[C@H](O)c1cc(N2CCC(C(N)=O)CC2)nc2ccc(OC)cc12 [TCMDC-141441],% Inhibition,,-22.84%
O=C(/C=C/c1ccc(Cl)cc1)NCCCCCN1CCCN(C(=O)Nc2ccc(Cl)c(C(F)(F)F)c2)CC1 [TCMDC-136100],% Inhibition,,-19.2%
CN(Cc1cccc(O)c1)C1CCN(c2cc(NC(=O)c3ccc(F)cc3)ccn2)CC1 [TCMDC-134965],% Inhibition,,-26.89%
OC[C@H](Nc1nc(C(Oc2ccccc2)c2ccccc2)nc2[nH]ncc12)c1ccccc1 (stereo partly drawn) [TCMDC-136552],% Inhibition,,43.31%
COc1ccc(OCc2ccccn2)c(C2CCN(CCCCNC(=O)c3ccc(NC(=O)c4ccc(Cl)cc4)cc3)CC2)c1 [TCMDC-138311],% Inhibition,,-15.54%
Cc1cccc2[nH]c(-c3ccc(-c4cccc(NC(=O)NCc5cccc(F)c5)c4)cc3)nc12 [TCMDC-133295],% Inhibition,,32.47%
CCCCC#Cc1cnc2nc(N)[nH]c(=O)c2n1 [TCMDC-137943],% Inhibition,,7.746%
Cc1onc(-c2ccccc2)c1-c1nc(NCCC(c2ccccc2)c2ccccc2)no1 [TCMDC-134203],% Inhibition,,3.551%
CC(C)c1nc(N2CCN(C(=S)NCc3ccccc3)CC2)c(C#N)c2c1COC(C)(C)C2 [TCMDC-124093],% Inhibition,,85.74%
CCN(CC)CCOc1ccc(N(Cc2ccc(C(C)(C)C)cc2)C(=O)c2ccc(Cc3ccccc3)cc2)cc1OC [TCMDC-140667],% Inhibition,,103.5%
OC(c1cccc2ccccc12)C1CN(CCc2ccccc2)CCC1(O)c1ccccc1 (stereo not drawn) [TCMDC-131998],% Inhibition,,42.45%
Cc1[nH]c(C)c(-c2ccc(Cl)cc2Cl)c(=O)c1Br [TCMDC-137428],% Inhibition,,6.285%
CC(C)NC(=O)c1cccc(-c2cccc(OCCN3CCSCC3c3ccccc3)c2)c1 (stereo not drawn) [TCMDC-134384],% Inhibition,,34.28%
CCOc1cc(N)c2nc3ccc([N+](=O)[O-])cc3cc2c1 [TCMDC-138134],% Inhibition,,64.78%
C=CCOc1ccc(Cc2cnc(N)nc2N)cc1CCC [TCMDC-137639],% Inhibition,,-18.38%
CC(C)N(Cc1cnc2nc(N)nc(N)c2n1)c1ccc(Cl)c(Cl)c1 [TCMDC-137675],% Inhibition,,8.837%
CCCCCCCC(=O)N[C@@H](Cc1ccccc1)C(=O)N[C@H](C(=O)O)C(C)C [TCMDC-139536] (Octanoyl-Phe-Val-OH),% Inhibition,,1.099%
O=C(NCCc1ccccc1)N(Cc1cccc(-c2ccc(CNC3CCCC3)cc2)c1)C1CCN(Cc2ccccc2)CC1 [TCMDC-140618],% Inhibition,,99.39%
Cc1[nH]c(C)c(-c2ccc(Oc3cccc(OC(F)(F)F)c3)cc2)c(=O)c1Cl [TCMDC-137389],% Inhibition,,30.57%
O=C(COc1ccc(Cl)c(Cl)c1)NCCCCCN1CCCN(C(=O)Nc2cc(Cl)cc(Cl)c2)CC1 [TCMDC-136293],% Inhibition,,78.53%
COc1cc(Cc2cnc(N)nc2N)cc(OC)c1OCCCCC(=O)O [TCMDC-137352],% Inhibition,,14.26%
O=C(Cc1cnc[nH]1)Nc1cccc(-c2cccc(-c3nc4ccc(C(F)(F)F)cc4[nH]3)c2)c1 [TCMDC-136948],% Inhibition,,-28.45%
CCCOc1ccc(CCCON2C(N)=NC(N)=NC2(C)C)cc1 [TCMDC-131757],% Inhibition,,14.14%
O=C(C=Cc1ccc(Br)cc1)N1CCC(CCN2CCC(c3c[nH]c4ccccc34)CC2)CC1 [TCMDC-139939],% Inhibition,,87.97%
CCN(CC)CCN(Cc1ccc(-c2ccc(C(F)(F)F)s2)cc1)C(=O)Cn1c(CCc2cccc(F)c2F)nc(=O)c2ccccc21 [TCMDC-141262],% Inhibition,,57%
O=C(NCCCCCN1CCC(c2c[nH]c3ccccc23)CC1)Nc1cccc(C(F)(F)F)c1 [TCMDC-139217],% Inhibition,,-48%
COc1ccc(O)cc1Cc1cnc2nc(N)nc(N)c2c1C [TCMDC-137498],% Inhibition,,-65.52%
O=C(Nc1cc(F)cc(-c2cccnc2)c1)c1ccc2c(=O)n(Cc3ccccc3)cnc2c1 [TCMDC-132372],% Inhibition,,12.04%
CN(C)CCC1CCN(CCS(=O)(=O)c2cccc(Nc3ncc(-c4cccc(F)c4)cn3)c2)CC1 [TCMDC-134374],% Inhibition,,1.071%
O=C(Nc1ccc([N+](=O)[O-])cc1)c1nn(-c2ccccc2)cc1N=Cc1cccc(O)c1 [TCMDC-124108],% Inhibition,,-28.07%
CCc1cn(CCc2ccccc2)c2ccc(C(=O)N[C@@H](Cc3ccccc3)[C@H](O)CNC(C)(C)CCCC(C)C)cc12 [TCMDC-135282],% Inhibition,,76.37%
CCCn1c(SCC(=O)Nc2cc(Cl)ccc2Cl)n[nH]c1=O [TCMDC-123548],% Inhibition,,-15.86%
CCC1(C)CC(CCNCc2ccccc2O)(c2ccccc2OC)CCO1 (stereo not drawn) [TCMDC-125080],% Inhibition,,19.87%
